# Pf Dd2 growth: qHTS Primary assay for Inhibitors of Plasmodium falciparum Dd2 growth in vitro. P. falciparum Dd2 growth, SYBR Green, 72 h. 120,000 tested, 4.3% active. Potency, µM (titrated, usually from 28.9 µM), most hits filed as inhibitors; active means well fitted inhibition curve with a large enough effect; further: nearly all actives have a fitted effect of over 65% in size
#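 Infected erythrocytes (Dd2, 0.3% parasitemia, 2.5% hematocrit final) are added to compound in RPMI-1640/Albumax II medium, grown 72 h at 37C in low oxygen, then lysed with saponin/Triton-X containing SYBR Green and read by fluorescence.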
# Numbers stand for hits; i = inactive; [ ] = remark or other dose. Only a selection was taken, and hits are over-represented in it overall.
SMILES,Pf Dd2 growth
O=C(c1ccc2c(c1)OCCO2)N(Cc1cccnc1)c1nc2ccc(Cl)cc2s1,i
Cc1ccccc1NC(=O)N1CCC(CCNC(=O)CCCc2ccccc2)CC1,i
Cc1ccccc1NC(=O)Cn1c(=O)n(Cc2ccccc2)c(=O)c2c(C)c(C)sc21,i
CCOc1ccccc1CN1CCC2(CCN(C(=O)c3ccc(C)cc3)CC2)Oc2ccccc21,i
C#CCNC(=O)c1cc(-c2cccc(C(F)(F)F)c2)c2nncn2n1,14.1µM
CCOC(=O)C1=CN(CC(=O)Nc2ccc(OCC)cc2)S(=O)(=O)N=C1C,i
CC(Nc1ccc(-c2nc(CCCc3ccccc3)no2)cn1)c1cnn(C)c1 (stereo unspecified),i
COC(=O)C1CCCN1C(=O)c1c(C)oc2c1CN(Cc1ccc(C)cc1)CC2 (stereo unspecified),i
COC(=O)c1c(NC(=O)c2ccc(OC)cc2OC)sc2c1CCCCC2,i
Cn1cccc1CN1CC2(C1)NC(=O)c1ccccc1O2,i
Cc1cc(C)n2nc(CC(=O)NCc3cc(-c4ccco4)on3)nc2n1,i
COc1ccc(-c2noc(CN(C(=O)C(C)Oc3ccc(C)cc3)C(C)C)n2)cc1 (stereo unspecified),10µM
COCC(=O)NC[C@@H]1C=C(C)[C@H](Cc2nc3ccc(F)cc3[nH]2)C[C@H]1C(C)C,12.6µM
Cc1ccc(C)c(Cn2c(-c3ccc(F)cc3)nc(C)c(CCO)c2=O)c1,i
CCC(=O)N1CCC(Oc2ccc(C(=O)N3CCOCC3)cn2)C1 (stereo unspecified),i
Cc1cc(C)n(CCCC(=O)N2C[C@H](CO)C[C@H](CN(C)C)C2)n1,i
Cc1ccc(C2Cn3nnc(C(=O)N4CCC(C(=O)NCc5ccccc5F)CC4)c3CO2)cc1 (stereo unspecified),i
COc1ccc(CCNC(=O)Cc2c(C)c3cc4c(C)coc4c(C)c3oc2=O)cc1,i
C1=C(c2cc(-c3ccncc3)cn3cncc23)CCOC1,i
c1ccc(Nc2cc3c(cn2)CN(Cc2ccn[nH]2)CCN3)cc1,i
COc1ccc(Cl)cc1NC(=O)Cn1nnc(C(=O)NCc2cccs2)c1N,i
COc1ccc(CN2CCC(N3CCCNC3=O)CC2)cc1,i
Cc1ccc(Cn2cc(S(=O)(=O)c3cccc(C)c3)c(=O)c3cc(F)c(N4CCOCC4)cc32)cc1,10µM
CCOc1ccc(C(=O)NC2CCN(c3cnn(C)c(=O)c3)CC2)cc1,i
CCc1cc(=O)n(CC(=O)N2CCN(c3ccccc3OC)CC2)c(-c2ccccc2)n1,i
SMILES,Pf Dd2 growth
CC(C)c1nc2c(c(-c3ccc(O)cc3)n1)CN(C(=O)c1ccccc1F)CC2,i
Cc1ccccc1NC(=O)N1CCOCC1CC(=O)NCc1cccnc1 (stereo unspecified),i
COc1cccc(CC(=O)NC(C)C(=O)N2CCN(c3ccccn3)CC2)c1 (stereo unspecified),i
CC(C)c1nc2c(c(-c3ccc(O)cc3)n1)CN(CC1CC1)CC2,i
O=C1NC2(CCCN(Cc3ccsc3)C2)COc2ccccc21 (stereo unspecified),i
N#CC1CCN(C(=O)c2nc(-c3ccccc3)c3ccccn23)CC1,i
COc1ccc2sc(N(Cc3cccnc3)C(=O)CCc3ccccc3)nc2c1,i
Cc1noc(C)c1[S+](=O)([O-])N1CCN(c2nc3ncccc3o2)CC1,i
O=c1n(-c2ccncc2)nc2n1CCN(CC1CC1)C2,i
COc1ccccc1-c1ncc[nH]1,i
CCOCCn1c(=O)[nH]c2cc(C(=O)NCCN3CCCC3=O)ccc21,i
CCOC(=O)C1CCN(C(=O)C2CCN(C3=NS(=O)(=O)C(c4ccc(C)cc4)=C3CC)CC2)CC1,11µM
COCCNC(=O)C[C@@H]1C[C@H]2O[C@H](CNCc3ccncc3F)[C@@H](O)[C@H]2O1,i
CCC(=O)Nc1ccc2nc(SCCOc3cccc(C)c3)sc2c1,i
O=C(Cn1c(=O)c2c(n1Cc1ccccc1)CN(Cc1ccccc1)CC2)NCc1ccc2c(c1)OCO2,i
CC1=C(c2ccc(C)c(C)c2)S(=O)(=O)N=C1N1CCC(C(=O)NCc2ccccc2C)CC1,i
COCCN1C(=O)[C@@H]2C[C@@H](CN2Cc2ccccn2)Oc2ccccc21,10µM
CCN1c2cc(C(=O)Nc3ccc(C)cc3)ccc2C(=O)N2CCCCCC21 (stereo unspecified),i
COC(=O)[C@H](Cc1ccc(OC)cc1)NC(=O)[C@@H]1CN(C(=O)c2cccc(F)c2)CCN1C(C)=O,i
COc1ccc(C2C=C(c3ccc(F)cc3)Nc3nc(-c4ccc(Cl)cc4)nn32)cc1 (stereo unspecified),1.1µM
Cc1nn(C)c2ncnc(N3CCCC(Cc4nc5ccccc5[nH]4)C3)c12 (stereo unspecified),i
CNC(=O)[C@@H]1CN(C(=O)Cn2c(=O)oc3ccccc32)C[C@H]1COC,i
Cc1ccc(NC(=O)C2CCCN2S(=O)(=O)c2cccc3nsnc23)c(Br)c1 (stereo unspecified),7.08µM
Cc1ccc(CNC(=O)Cn2c3ncccc3c(=O)n2-c2ccccc2)cc1,i
Cc1cccc(C(=O)NCCC2CCN(C(=O)Nc3cc(F)ccc3F)CC2)c1,i
SMILES,Pf Dd2 growth
COc1ccc(NC(=O)CCC2CCCN(C(=O)c3ncoc3C)C2)c(C)c1 (stereo unspecified),i
CCc1noc(-c2cccn3c(CNC(=O)c4cccnc4)nnc23)n1,i
CNC(=O)[C@@H]1CN(Cc2ccc(Br)o2)C[C@H]1c1nc(COC)no1,i
Cc1ccc(Cn2c(=O)n(CC3CCC(C(=O)N4CCOCC4)CC3)c(=O)c3sccc32)cc1 (stereo unspecified),i
Cc1cc(F)ccc1NC(=O)c1ccc2nc(Cc3ccccc3)oc2c1,i
COC[C@@H]1CN(Cc2c(OC)cccc2OC)C[C@H]1c1ccncc1,4.5µM
CN1CCN(C(=O)N2CCCCC2)CC12CCC(=O)N(CC(=O)O)CC2 (stereo unspecified),i
Cc1ccc(CN2CC[C@@H]3[C@H]2C(=O)NC[C@H](CCC(=O)Nc2ccccc2)N3C)cc1,11µM
CCOc1ccc(NC(=O)c2nnn3cc(C)[nH]c(=O)c23)cc1,0.63µM
CC(=O)c1ccc(NC(=O)Cn2c(-c3ccc(Cl)cc3)nc(C)cc2=O)cc1,i
Cc1ccccc1Nc1c(-c2ccc(N3CCOCC3)cc2)nc2ccc(Cl)cn12,8.9µM
CN(C)c1cccc(C(=O)NC2CCN(c3cnn(C)c(=O)c3)CC2)c1,i
O=C1CC2(CCN(C(=O)c3cnc4ccccn4c3=O)C2)C(=O)N1 (stereo unspecified),i
Cc1c(C(=O)O)sc2ncnc(NCC3(O)CCCCC3)c12,i
CS(=O)(=O)N1CCC(C2CCN(C(=O)c3cn[nH]c3)C2)CC1 (stereo unspecified),i
COc1ccc(NC(=O)N2C[C@@H]3C[C@H](C2)c2ccc(NC(=O)COc4ccccc4)c(=O)n2C3)cc1,i
CCC(=O)NCc1cccnc1Oc1ccccc1OC,i
Fc1ccccc1Nc1c2c(nc3ccccc13)CCC2,i
COCCN1C(=O)c2ccccc2C(C(=O)Nc2cc(OC)ccc2OC)C12CCCC2 (stereo unspecified),i
COc1ccc(Cl)cc1NC(=O)N1CCC(OC2CCN(S(C)(=O)=O)CC2)CC1,i
CN1C(=O)CCCCC1C(=O)N1CCCCC1 (stereo unspecified),i
N#Cc1ccc(C(=O)Nc2cccc(-c3nnc4n3CCCC4)c2)cc1,1.3µM

# Screening results: PubChem BioAssay, National Center for Advancing Translational Sciences (NCATS)
